We go through 8 compounds from ChEMBL document CHEMBL3988442, “University of Dundee, Small-Polar-MMV Screening Library” (2021).

For some of these results: Potency and affinity values are given separately.

Common to all, as to set-up: scale not given: direction of the effect not stated beside the values
Experiment [1] concerns the target Protein translocase subunit SecA (Escherichia coli (strain K12)) (UniProt P10408). As to the kind of experiment: Assay to Identify E. coli SecA ATPase Inhibitors. The format is functional. As to conditions: 30 µM.
The target of experiment [2] is T1, Ubiquitin-activating enzyme e1, putative (Leishmania donovani (strain BPK282A1)) (UniProt E9BSI1).
T1 sequence (whole entry): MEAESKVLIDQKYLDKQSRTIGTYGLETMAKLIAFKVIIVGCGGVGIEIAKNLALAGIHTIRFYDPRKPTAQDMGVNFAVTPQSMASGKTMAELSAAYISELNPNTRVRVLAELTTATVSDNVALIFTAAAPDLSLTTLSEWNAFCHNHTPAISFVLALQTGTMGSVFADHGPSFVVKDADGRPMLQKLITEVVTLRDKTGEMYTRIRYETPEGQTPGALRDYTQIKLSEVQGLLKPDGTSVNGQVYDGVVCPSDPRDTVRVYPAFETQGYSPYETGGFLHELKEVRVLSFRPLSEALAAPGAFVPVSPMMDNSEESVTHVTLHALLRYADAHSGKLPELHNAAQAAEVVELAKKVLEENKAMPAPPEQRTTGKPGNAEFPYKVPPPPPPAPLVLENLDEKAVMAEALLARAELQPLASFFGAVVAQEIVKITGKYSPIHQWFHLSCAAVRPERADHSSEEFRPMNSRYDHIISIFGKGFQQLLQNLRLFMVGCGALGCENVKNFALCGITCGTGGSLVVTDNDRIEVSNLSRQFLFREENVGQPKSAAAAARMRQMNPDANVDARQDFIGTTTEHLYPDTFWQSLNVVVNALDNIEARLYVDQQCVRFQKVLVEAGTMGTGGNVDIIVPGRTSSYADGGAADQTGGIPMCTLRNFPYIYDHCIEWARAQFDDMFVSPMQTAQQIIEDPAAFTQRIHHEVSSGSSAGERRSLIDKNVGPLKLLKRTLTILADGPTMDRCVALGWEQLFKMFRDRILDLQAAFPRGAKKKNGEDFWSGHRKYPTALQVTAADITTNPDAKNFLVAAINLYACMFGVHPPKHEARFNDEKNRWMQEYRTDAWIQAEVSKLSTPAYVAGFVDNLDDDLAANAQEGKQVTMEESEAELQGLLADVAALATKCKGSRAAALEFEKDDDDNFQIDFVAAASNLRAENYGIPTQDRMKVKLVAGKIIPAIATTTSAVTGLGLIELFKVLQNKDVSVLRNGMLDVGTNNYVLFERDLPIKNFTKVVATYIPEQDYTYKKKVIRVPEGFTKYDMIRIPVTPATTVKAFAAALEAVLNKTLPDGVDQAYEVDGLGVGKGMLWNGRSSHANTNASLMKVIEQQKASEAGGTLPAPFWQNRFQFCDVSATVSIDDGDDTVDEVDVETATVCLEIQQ
Kind of experiment: Leishmania donovani Ubiquitin Activating Enzyme (LdE1). The format is functional. As to conditions: 30 µM.

Experiment [3] concerns the target AMP-activated protein kinase, AMPK (Homo sapiens) (UniProt P54646+O43741+P54619+Q9UGJ0+Q9Y478+Q13131+Q9UGI9). As to the kind of experiment: AMP-dependent Kinase enzyme assay. An in vitro enzyme assay that detects ADP turnover that is directly proportional to AMPK activity. This uses naive AMPK that is activated during the assay with MK-8722. The format is functional. As to conditions: 30 µM.

Experiment [4] addresses Sialic acid-binding Ig-like lectin 9 (Homo sapiens) (UniProt Q9Y336). Kind of experiment: Hs-Siglec9 ALPHAscreen SOP 20170721. As to conditions: 10 µM.
The next experiment concerns Trypanosoma cruzi. As to the kind of experiment: Trypanosoma cruzi phosphomannomutase and mannose-1-phosphate guanylyltransferase assay. The format is functional. As to conditions: 10 µM.
For experiment [5], the target named is T2, Arginase-2, mitochondrial (Homo sapiens) (UniProt P78540).
T2 sequence (whole entry): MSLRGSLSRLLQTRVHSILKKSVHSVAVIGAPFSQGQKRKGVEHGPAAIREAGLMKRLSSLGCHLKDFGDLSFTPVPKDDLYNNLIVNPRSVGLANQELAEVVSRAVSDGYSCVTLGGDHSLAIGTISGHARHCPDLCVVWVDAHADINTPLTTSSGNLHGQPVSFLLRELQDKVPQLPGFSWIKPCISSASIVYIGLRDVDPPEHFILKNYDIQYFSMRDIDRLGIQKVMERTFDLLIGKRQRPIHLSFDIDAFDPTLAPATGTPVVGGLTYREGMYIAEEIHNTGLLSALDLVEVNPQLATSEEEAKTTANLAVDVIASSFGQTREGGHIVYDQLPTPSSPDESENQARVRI
As to the kind of experiment: in vitro enzyme assay to detect the production of urea directly proportional to the activity of Arginase II. Note: in the data most compounds retested in dose-response had high values. As to conditions: 33.3 µM. The format is functional.

In experiment [6] the target is T3, Proteasome subunit beta (Trypanosoma cruzi) (UniProt O96673).
T3 sequence (whole entry): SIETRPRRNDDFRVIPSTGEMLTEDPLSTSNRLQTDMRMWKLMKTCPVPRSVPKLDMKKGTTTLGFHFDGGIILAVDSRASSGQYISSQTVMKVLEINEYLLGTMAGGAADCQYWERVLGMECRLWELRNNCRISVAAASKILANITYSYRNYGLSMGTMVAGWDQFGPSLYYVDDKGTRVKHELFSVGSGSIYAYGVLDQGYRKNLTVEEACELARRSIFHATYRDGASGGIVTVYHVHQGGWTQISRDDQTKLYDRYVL
As to the kind of experiment: Trypanosoma cruzi proteasome chymotrypsin-like activity (TcProtChymo) assay. Note: in the data most compounds retested in dose-response had high values. The format is functional. To be noted: 9.37 µM.

The species named for another experiment is Homo sapiens. Kind of experiment: To identify inhibition of the IFN signalling (Jak-Stat) pathway via expression of an eGFP reporter gene under the control of an IFN-stimulated response element (ISRE) containing MxA promoter. As to conditions: 30 µM. The format is functional. In general terms: A reporter such as luciferase makes a cellular process visible.

The target in experiment [7] is T4, Tyrosyl-tRNA synthetase, putative (Trypanosoma cruzi (strain CL Brener)) (UniProt Q4DSP6).
T4 sequence (whole entry): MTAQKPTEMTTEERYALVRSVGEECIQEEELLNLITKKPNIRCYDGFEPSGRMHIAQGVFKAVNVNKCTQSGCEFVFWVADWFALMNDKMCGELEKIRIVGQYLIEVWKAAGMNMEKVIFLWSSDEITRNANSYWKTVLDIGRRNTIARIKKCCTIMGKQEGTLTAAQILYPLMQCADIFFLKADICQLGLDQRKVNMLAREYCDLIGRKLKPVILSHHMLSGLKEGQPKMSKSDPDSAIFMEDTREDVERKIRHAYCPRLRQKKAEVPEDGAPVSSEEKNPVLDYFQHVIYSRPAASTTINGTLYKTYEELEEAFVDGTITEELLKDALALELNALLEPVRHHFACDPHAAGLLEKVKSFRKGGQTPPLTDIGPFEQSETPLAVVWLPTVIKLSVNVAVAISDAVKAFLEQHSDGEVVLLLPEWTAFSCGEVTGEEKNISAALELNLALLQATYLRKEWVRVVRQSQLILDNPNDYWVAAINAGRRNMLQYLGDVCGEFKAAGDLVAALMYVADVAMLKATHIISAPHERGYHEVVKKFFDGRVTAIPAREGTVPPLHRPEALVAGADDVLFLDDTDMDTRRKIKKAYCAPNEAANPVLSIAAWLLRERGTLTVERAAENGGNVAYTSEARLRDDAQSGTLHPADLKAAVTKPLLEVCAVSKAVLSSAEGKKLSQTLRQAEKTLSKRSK
As to the kind of experiment: Trypanosoma cruzi tyrosyl tRNA synthetase (TcYRS) _High Tyrosine SOP. Note: in the data most compounds retested in dose-response had high values. The format is functional. As to conditions: 30 µM.

Experiment [8] deals with T4, Tyrosyl-tRNA synthetase, putative (Trypanosoma cruzi (strain CL Brener)). Kind of experiment: Trypanosoma cruzi tyrosyl tRNA synthetase (TcYRS) SOP. The format is functional. As to conditions: 30 µM.
Experiment [9] has as its target Chromo domain-containing protein 1 (Saccharomyces cerevisiae (strain ATCC 204508 / S288c) (Baker's yeast)) (UniProt P32657). Kind of experiment: ScCHD-1 Enzyme Inhibition Assay. Note: in the data most compounds retested in dose-response had high values. The format is functional. To be noted: 30 µM.

Sialic acid-binding Ig-like lectin 9 (Homo sapiens), sequence (Q9Y336 whole entry): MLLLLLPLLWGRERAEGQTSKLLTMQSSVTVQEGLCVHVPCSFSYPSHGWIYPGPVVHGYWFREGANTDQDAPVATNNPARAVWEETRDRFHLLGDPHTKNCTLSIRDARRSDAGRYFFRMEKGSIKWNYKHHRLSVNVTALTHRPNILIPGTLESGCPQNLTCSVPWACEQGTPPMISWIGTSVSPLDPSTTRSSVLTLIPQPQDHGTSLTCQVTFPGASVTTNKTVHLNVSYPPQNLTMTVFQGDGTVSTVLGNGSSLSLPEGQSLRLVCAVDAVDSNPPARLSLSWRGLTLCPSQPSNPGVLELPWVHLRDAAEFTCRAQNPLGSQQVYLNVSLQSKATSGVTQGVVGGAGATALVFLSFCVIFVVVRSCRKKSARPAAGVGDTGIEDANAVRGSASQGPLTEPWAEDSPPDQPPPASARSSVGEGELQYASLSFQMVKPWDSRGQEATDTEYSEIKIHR
Chromo domain-containing protein 1 (Saccharomyces cerevisiae (strain ATCC 204508 / S288c) (Baker's yeast)), sequence (P32657 whole entry, the tested form may be a part): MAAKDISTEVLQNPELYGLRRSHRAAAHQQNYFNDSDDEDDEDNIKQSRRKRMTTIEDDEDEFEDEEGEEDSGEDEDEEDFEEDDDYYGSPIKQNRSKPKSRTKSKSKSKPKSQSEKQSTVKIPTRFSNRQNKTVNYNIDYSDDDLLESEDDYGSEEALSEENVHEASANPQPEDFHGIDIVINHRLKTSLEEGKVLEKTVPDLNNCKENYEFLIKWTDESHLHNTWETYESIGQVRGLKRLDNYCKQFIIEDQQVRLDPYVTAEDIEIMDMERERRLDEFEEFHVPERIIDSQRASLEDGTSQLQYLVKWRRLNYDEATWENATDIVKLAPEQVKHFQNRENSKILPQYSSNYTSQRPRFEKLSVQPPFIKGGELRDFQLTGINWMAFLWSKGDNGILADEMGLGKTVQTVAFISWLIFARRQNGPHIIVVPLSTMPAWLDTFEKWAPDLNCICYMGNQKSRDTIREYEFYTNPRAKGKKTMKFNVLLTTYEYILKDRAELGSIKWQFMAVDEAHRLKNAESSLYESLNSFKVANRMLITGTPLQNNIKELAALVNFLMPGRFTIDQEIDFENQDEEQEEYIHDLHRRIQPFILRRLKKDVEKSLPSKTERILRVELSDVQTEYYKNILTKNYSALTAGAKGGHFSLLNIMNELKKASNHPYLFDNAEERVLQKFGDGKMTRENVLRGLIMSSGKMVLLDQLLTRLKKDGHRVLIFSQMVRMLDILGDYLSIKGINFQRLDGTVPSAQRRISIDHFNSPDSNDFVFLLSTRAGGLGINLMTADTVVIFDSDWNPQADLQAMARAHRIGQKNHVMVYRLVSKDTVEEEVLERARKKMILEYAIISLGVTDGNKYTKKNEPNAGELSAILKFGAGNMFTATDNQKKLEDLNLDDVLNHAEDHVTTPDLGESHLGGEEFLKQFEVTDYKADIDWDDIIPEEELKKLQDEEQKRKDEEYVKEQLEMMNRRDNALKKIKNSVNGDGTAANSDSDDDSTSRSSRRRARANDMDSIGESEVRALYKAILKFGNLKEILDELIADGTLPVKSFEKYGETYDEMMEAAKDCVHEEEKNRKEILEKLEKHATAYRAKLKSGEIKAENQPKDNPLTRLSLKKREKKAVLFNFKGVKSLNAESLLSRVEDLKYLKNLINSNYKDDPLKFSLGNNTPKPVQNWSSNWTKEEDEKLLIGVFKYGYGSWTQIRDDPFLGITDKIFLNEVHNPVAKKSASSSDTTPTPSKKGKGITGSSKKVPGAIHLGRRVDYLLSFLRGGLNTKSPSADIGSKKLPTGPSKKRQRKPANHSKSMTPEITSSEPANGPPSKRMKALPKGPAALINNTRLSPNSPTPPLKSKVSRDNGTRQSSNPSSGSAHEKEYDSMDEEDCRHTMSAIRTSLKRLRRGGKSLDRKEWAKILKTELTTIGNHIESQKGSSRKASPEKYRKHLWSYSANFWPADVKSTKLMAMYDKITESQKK
Protein translocase subunit SecA (Escherichia coli (strain K12)), sequence (P10408 whole entry): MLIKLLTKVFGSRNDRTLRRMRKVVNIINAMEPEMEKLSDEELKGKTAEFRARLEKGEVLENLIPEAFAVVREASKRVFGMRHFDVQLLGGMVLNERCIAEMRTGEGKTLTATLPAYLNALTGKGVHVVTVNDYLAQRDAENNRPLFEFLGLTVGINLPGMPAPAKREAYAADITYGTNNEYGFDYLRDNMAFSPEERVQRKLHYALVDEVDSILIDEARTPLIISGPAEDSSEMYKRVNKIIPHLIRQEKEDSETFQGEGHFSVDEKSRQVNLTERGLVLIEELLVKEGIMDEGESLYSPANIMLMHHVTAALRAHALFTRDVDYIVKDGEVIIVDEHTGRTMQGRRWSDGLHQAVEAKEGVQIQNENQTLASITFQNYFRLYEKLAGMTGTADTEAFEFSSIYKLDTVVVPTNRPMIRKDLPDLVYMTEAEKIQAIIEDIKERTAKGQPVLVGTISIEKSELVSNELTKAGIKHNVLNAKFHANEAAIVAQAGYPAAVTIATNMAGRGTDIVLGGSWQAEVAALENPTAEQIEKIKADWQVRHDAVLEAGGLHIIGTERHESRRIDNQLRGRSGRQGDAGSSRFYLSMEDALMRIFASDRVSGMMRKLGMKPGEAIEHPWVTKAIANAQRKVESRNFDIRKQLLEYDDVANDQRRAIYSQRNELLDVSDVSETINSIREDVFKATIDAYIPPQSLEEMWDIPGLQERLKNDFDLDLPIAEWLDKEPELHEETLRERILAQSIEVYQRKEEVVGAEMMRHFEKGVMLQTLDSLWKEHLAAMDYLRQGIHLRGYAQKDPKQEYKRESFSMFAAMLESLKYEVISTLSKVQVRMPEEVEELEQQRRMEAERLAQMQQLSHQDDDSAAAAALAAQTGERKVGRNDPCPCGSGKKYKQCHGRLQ

Take `Cc1cccc(OCCC(=O)N2CCCN(CC(N)=O)CC2)c1C`: the Percent Effect in experiment [1] is -3.47%; in experiment [2], 17.7%; in experiment [3], -7.09%; in experiment [4], 14.1%; with Trypanosoma cruzi, 1.6%; in experiment [5], -3.42%. In addition, the Percent Effect in [6] is 4.34%; in the experiment filed under Homo sapiens it was -12.7%; in [7] it was 1.48%; in experiment [8] it was 16.5%; in experiment [9] it was -5.52%.

For `CC(=O)c1cccc(OCCCC(=O)NCC2CCCN2C)c1` (stereo not drawn), the Percent Effect in [1] was -3.97%; in [2], 13.2%; in [3], -2.69%; in [4] it was 14.8%; in the experiment with Trypanosoma cruzi, 3.57%; in experiment [5], 0%. Further, the Percent Effect in experiment [6] was 11.7%; in the experiment filed under Homo sapiens, 6.04%; in experiment [7], 10.3%; in experiment [8] it was 21.9%; in [9] it was -9.7%.

Take `c1cnc(-c2nc(CN3CCC(c4ccn[nH]4)CC3)cs2)nc1`: the Percent Effect in experiment [1] was -1.4%; in experiment [2], 13.5%; in [3], -30.2%; in [4], 15%; with Trypanosoma cruzi, 2.32%; in experiment [5] it was 1.66%. The Percent Effect in experiment [6] was 2.15%; in the experiment filed under Homo sapiens it was -0.446%; in experiment [7], 7.92%; in experiment [8] it was 23.2%; in [9] it was -3.65%.

As for `Cc1ccc(CN(C)C(=O)CN2CCCC2Cn2cccn2)o1` (stereo not drawn), the Percent Effect is 0.121% in experiment [1]; 2.7% in [2]; -3.95% in experiment [3]; 12.4% in experiment [4]; 5.99% with Trypanosoma cruzi; 0% in experiment [5]. Besides, the Percent Effect in experiment [6] is 1.9%; in the experiment filed under Homo sapiens, -5.92%; in experiment [7], 2.65%; in experiment [8], 7.32%; in experiment [9], -4.66%.

As to `CC(=O)N1CCCN(C(=O)NCc2ccccn2)CC1`, the Percent Effect was -4.25% in experiment [1]; 0% in [2]; 2.97% in experiment [3]; 0.332% in [4]; -5.88% in the experiment with Trypanosoma cruzi; 3.6% in experiment [5]. Further, the Percent Effect in experiment [6] is 3.81%; in the experiment filed under Homo sapiens it was 2.28%; in experiment [7], 1.48%; in experiment [8], -6.17%; in [9] it was 9.43%.

Take `Cc1csc(N2CCCN(C(=O)C(C(C)C)n3cncn3)CC2)n1` (stereo not drawn): the Percent Effect in experiment [1] is -1.03%; in [2], 13.5%; in [3] it was 0.997%; in experiment [4], -3.98%; with Trypanosoma cruzi, -5.29%; in experiment [5] it was 3.51%. Moreover, the Percent Effect in experiment [6] was 10.9%; in the experiment filed under Homo sapiens it was 19.3%; in experiment [7], 6.93%; in experiment [8] it was 15.8%; in experiment [9], -2.71%.

With `COc1ncccc1NC(=O)NCC1CCS(=O)(=O)C1` (stereo not drawn), the Percent Effect was -2.59% in [1]; 20.8% in experiment [2]; -3.16% in experiment [3]; 6.78% in experiment [4]; -0.936% in the experiment on Trypanosoma cruzi; -3.92% in experiment [5]. Further, the Percent Effect in experiment [6] was 4.22%; in the experiment filed under Homo sapiens, -12.2%; in experiment [7], 5.83%; in [8] it was 12.2%; in experiment [9] it was -8.21%.

Regarding `CC(C)NC(=O)c1nnn(-c2cccc(C(F)(F)F)c2)c1N`, the Percent Effect is -2.18% in [1]; -4.17% in [2]; -2.65% in experiment [3]; -0.424% in experiment [4]; 6.51% in the experiment on Trypanosoma cruzi; -4.86% in [5]. Further, the Percent Effect in experiment [6] was 4.04%; in the experiment filed under Homo sapiens, 11.5%; in experiment [7], 0%; in [8], 0%; in experiment [9], -1.24%.
